Results published in ChEMBL document CHEMBL1157539, “Thousands of chemical starting points for antimalarial lead identification” (Nature, 2010).

tested on: HepG2; test: GSK_TCMDC: Percent inhibition of human HepG2 cell line. Test compounds present at 10uM.; type: functional

Row | SMILES | Inhibition
1 | COc1ccc2nccc([C@@H](O)CN3CCC(NCCc4c[nH]c5ccccc45)CC3)c2c1.O=C(O)C(=O)O | 0%
2 | CC[C@H]1CN(Cc2ccccc2Br)CC[C@H]1CCCc1ccnc2ccc(O)cc12 | 12%
3 | COc1ccccc1N1CCN(CCCCNC(=O)c2ccc(NC(=O)c3cc4ccccc4o3)cc2)CC1 | 9%
4 | COc1ccc(-c2ccc(NC(=O)c3ccc(C#N)cc3)cc2)cc1CN(C)CCN(C)C.O=C(O)C(F)(F)F | 28%
5 | O=C(/C=C/c1ccc(Cl)c(Cl)c1)NCCCCCN1CCC(C(=O)Nc2cccc(Cl)c2)CC1 | 48%
6 | Cc1cc(CNCCCCCCNCc2cccc([N+](=O)[O-])c2)ccc1O | 13%
7 | CCCCOC(=O)c1ccc(Nc2cc(C)nc3ccc(OC)cc23)cc1 | 4%
8 | CN1CCC(NCc2ccc(-c3cccc(S(=O)(=O)NCc4ccccc4)c3)cc2)CC1.O=C(O)C(F)(F)F | 72%
9 | COc1ccc(F)cc1-c1ccccc1CNC(=O)c1cnn(-c2ccc([N+](=O)[O-])cc2)c1C(F)(F)F | 0%
